According to PubChem BioAssay (Tox21):
Several values for one entry are separate records, joined by “and”; a condition that tells them apart may be missing. Equal values may be shown once. Inconclusive results are not listed. Activity calls are given as the source filed them. Unless noted, calls follow the shape of the dose curve; as a rule, active = well fitted curve in the direction sought with a large enough effect in the repeat runs; inconclusive = weak or mixed curves; inactive = no such curve, though single readings can be large; an effect the other way counts as inactive or inconclusive.

Legend:
[1] = qHTS assay to identify small molecule agonists of the constitutive androstane receptor (CAR) signaling pathway - cell viability counter screen (AID 1224836); also: nearly all actives have a fitted effect of over 45% in size; also: potency is read from the fitted curve at half-maximal effect; as to viability change, negative = cytotoxic: series mostly up to about 92 µM
Summary of the method: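 Cells were seeded and incubated 4 hrs. Compounds were added across 15 concentrations together with PK11195 at 0.75 uM final. Plates were incubated 23 hrs at 37 C. CellTiter-Fluor was added and fluorescence measured.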

[2] = qHTS assay to identify small molecule antagonists of the constitutive androstane receptor (CAR) signaling pathway - cell viability counter screen (AID 1224837); also: nearly all actives have a fitted effect of over 45% in size; also: potency is read from the fitted curve at half-maximal effect; as to activity change, negative = cytotoxicity: series mostly up to about 92 µM
Summary of the method: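 HepG2-CYP2B6-hCAR cells, 2500/well, 4 hr pre-incubation; compound titration, 15 conc.; CITCO 50 nM final; 23 hr, 37 C/5% CO2; CellTiter-Fluor, fluorescence intensity.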

[3] = target: Nuclear receptor subfamily 1 group I member 3 (Homo sapiens) (UniProt Q14994); assay: qHTS assay to identify small molecule antagonists of the constitutive androstane receptor (CAR) signaling pathway (AID 1224838);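 also: HepG2 cells stably expressing hCAR with CYP2B6 luciferase reporter stimulated by CITCO; nearly all actives have a fitted effect of over 40% in size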; also: potency is read from the fitted curve at half-maximal effect
Summary of the method: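 HepG2-CYP2B6-hCAR cells; 4 h pre-incubation; cpd (15 conc) + CITCO 50 nM final; 24 h, 37 C/5% CO2; ONE-Glo, luminescence.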

[4] = target: Nuclear receptor subfamily 1 group I member 3 (Homo sapiens) (UniProt Q14994); assay: qHTS assay to identify small molecule agonists of the constitutive androstane receptor (CAR) signaling pathway (AID 1224839); also: nearly all actives have a fitted effect of over 15% in size; also: potency is read from the fitted curve at half-maximal effect;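 as to activation: HepG2 cells stably carrying human CAR and a CYP2B6 luciferase reporter; series mostly up to about 92 µM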
Summary of the method: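 Cells were plated and incubated 4 hrs, then dosed with compounds at 15 concentrations. PK11195 was added to 0.75 uM final. After 24 hrs at 37 C, luciferase luminescence was measured.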

[5] = qHTS assay to identify small molecule antagonists of the estrogen related receptor signaling pathway with the pleiotropic PPARgamma coactivator (PGC) from Tox21 10K library - cell viability counter screen (AID 1224840; active = well fitted cell-killing curve with a large enough effect in the repeat runs, not every such curve was filed as active; also: nearly all actives have a fitted effect of over 40% in size; also: potency is read from the fitted curve at half-maximal effect)
Summary of the method: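 PGC/ERR cells, 2,000/well; 6 h pre-incubation 37 C/5% CO2; cpd in DMSO via pin tool; 17.5 h 37 C; CellTiter-Fluor, 30 min; fluorescence.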

[6] = qHTS assay to identify small molecule antagonists of the estrogen related receptor signaling pathway with the pleiotropic PPARgamma coactivator (PGC) from Tox21 10K library (AID 1224841; call rule not given here; also: actives are mostly falling curves and most rising ones were filed inactive; nearly all actives have a fitted effect of over 50% in size; also: potency is read from the fitted curve at half-maximal effect; as to activity, negative = inhibition: series mostly up to about 92 µM)
Summary of the method: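 PGC/ERR cell line, 2,000 cells/well; 6 h pre-incubation 37 C/5% CO2; compounds (DMSO) pinned in; 18 h, 37 C; One-Glo, 30 min RT; luminescence.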

[7] = qHTS assay to identify small molecule agonists of the estrogen related receptor signaling pathway with the pleiotropic PPARgamma coactivator (PGC) from Tox21 10K library (AID 1224842); also: nearly all actives have a fitted effect of over 15% in size; also: potency is read from the fitted curve at half-maximal effect
Summary of the method: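 PGC/ERR reporter cell line, 2,000 cells per well, incubated 6 h at 37 C before 23 nL compound in DMSO was added. After 18 h at 37 C, One-Glo luminescence read following 30 min at room temperature.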

[8] = target: Thyrotropin receptor (Homo sapiens) (UniProt P16473); assay: qHTS assay to identify small molecule agonists of the thyroid stimulating hormone receptor (TSHR) signaling pathway (AID 1224843; calls by dose curve; also: nearly all actives have a fitted effect of over 45% in size; also: potency is read from the fitted curve at half-maximal effect)
Summary of the method: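 TSHR-HEK293 cells in agonist mode, 30 min room-temperature step, then cAMP measured by competitive HTRF (cAMP-d2 with anti-cAMP cryptate) after 1 h at room temperature. Tested at 15 concentrations in triplicate.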

[9] = qHTS assay to identify small molecule agonists of the hypoxia (HIF-1) signaling pathway - cell viability counter screen (AID 1224844; calls by dose curve; also: nearly all actives have a fitted effect of over 50% in size; also: potency is read from the fitted curve at half-maximal effect)
Summary of the method: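 ME-180 HRE-bla cells, 2,000/well, 0.5% dialyzed FBS; 5 hr settle, 17 hr compound at 37C/5% CO2; CCF4-AM reporter read first, then CellTiter-Glo luminescence after 30 min RT.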

[10] = qHTS assay to identify small molecule agonists of H2AX (AID 1224845; active = well fitted activation curve with a large enough effect in the signal ratio in the repeat runs, not every such curve was filed as active; the % refers to the signal ratio)
Summary of the method: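 Wild-type CHO-K1 cells, plated overnight, exposed 3hr at 37C to 15 concentrations (0.76% DMSO final). Lysed, then HTRF anti-pH2AX (S139) cryptate and anti-H2AX-d2 antibodies, 24 hr room temperature; 665/620 nm emission read.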
% is scaled to controls: 0 for no effect and ±100 for the full control effect.

Chain of Nuclear receptor subfamily 1 group I member 3 (Homo sapiens) (Q14994 whole entry, looked up): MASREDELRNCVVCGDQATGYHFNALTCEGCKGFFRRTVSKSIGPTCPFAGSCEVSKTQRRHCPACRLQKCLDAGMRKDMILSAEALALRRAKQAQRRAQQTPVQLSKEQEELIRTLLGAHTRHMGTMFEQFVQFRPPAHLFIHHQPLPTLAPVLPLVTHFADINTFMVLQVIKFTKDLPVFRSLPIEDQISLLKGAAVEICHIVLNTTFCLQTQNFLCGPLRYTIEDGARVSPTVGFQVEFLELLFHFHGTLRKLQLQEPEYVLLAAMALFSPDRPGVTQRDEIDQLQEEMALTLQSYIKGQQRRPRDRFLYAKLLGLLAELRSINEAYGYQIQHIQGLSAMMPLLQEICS
Chain of Thyrotropin receptor (Homo sapiens) (P16473 whole entry, looked up): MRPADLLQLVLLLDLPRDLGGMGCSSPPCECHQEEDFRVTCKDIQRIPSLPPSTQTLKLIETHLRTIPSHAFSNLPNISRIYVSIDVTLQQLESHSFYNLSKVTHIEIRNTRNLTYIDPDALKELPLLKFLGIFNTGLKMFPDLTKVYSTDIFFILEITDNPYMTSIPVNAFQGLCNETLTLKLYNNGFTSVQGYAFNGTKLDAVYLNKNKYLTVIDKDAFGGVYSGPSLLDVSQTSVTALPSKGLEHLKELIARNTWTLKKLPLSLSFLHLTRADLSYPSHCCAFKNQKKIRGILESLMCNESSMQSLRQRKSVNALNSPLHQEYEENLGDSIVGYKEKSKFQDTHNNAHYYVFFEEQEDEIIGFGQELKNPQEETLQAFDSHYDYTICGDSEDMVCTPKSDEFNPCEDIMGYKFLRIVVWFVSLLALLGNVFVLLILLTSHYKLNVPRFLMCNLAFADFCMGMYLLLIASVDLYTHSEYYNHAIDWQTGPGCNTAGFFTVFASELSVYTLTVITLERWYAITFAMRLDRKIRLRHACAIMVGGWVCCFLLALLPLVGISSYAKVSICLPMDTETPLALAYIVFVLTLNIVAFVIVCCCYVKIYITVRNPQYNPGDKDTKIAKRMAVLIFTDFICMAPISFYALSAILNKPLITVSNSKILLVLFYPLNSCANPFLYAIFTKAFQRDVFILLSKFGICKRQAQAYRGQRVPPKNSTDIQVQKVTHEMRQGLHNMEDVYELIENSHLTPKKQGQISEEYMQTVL

Clc1ccc(-c2ccccc2)cc1
inactive: Potency [1] | Potency [2] | Potency [3] | Potency [4] | Potency [5] | Potency [6] | Potency [7] | Potency [8] | Potency [9] | Potency [10]

Clc1ccc(C(c2ccccc2Cl)C(Cl)(Cl)Cl)cc1 (stereo unspecified)
active: Potency [4] 6.9 µM and 1.6 µM | Potency [6] 61.5 µM
inactive: Potency [1] | Potency [2] | Potency [3] | Potency [5] | Potency [7]

COCC(=O)N(c1c(C)cccc1C)[C@H](C)C(=O)OC
inactive: Potency [1] | Potency [2] | Potency [3] | Potency [4] | Potency [5] | Potency [6] | Potency [7] | Potency [8] | Potency [9] | Potency [10]

CCCCCCCCCCCCCCCCCCn1cc[n+](C)c1
active: Potency [1] 24.2 µM | Potency [2] 17.1 µM | Potency [3] 43 µM | Potency [5] 30.5 µM | Potency [6] 24.2 µM | Potency [9] 43.4 µM
inactive: Potency [4] | Potency [7] | Potency [8]

C1CCC2CCCCC2C1 (stereo unspecified)
inactive: Potency [1] | Potency [2] | Potency [3] | Potency [4] | Potency [5] | Potency [6] | Potency [7] | Potency [9]

C[C@H]1CC[C@@H]2[C@@H](C)[C@H]3[C@H](C[C@H]4[C@@H]5CC=C6CC(O[C@@H]7O[C@H](CO)[C@H](O)[C@H](O[C@@H]8O[C@H](CO)[C@@H](O)[C@H](O)[C@H]8O)[C@H]7O[C@H]7O[C@@H](C)[C@H](O)[C@@H](O)[C@H]7O)CC[C@]6(C)[C@H]5CC[C@]34C)N2C1 (stereo partly specified)
inactive: Potency [4] | Potency [6] | Potency [10]
active: Potency [1] 22.4 µM | Potency [2] 22.4 µM | Potency [3] 22.4 µM | Potency [5] 22.4 µM | Potency [9] 16 µM

CCC(C)(C)C(=O)OC1=C(c2ccc(Cl)cc2Cl)C(=O)OC12CCCCC2
inactive: Potency [1] | Potency [2] | Potency [3] | Potency [4] | Potency [5] | Potency [6] | Potency [8] | Potency [10]
active: Potency [9] 49 µM

Brc1c(Br)c(Br)c(Oc2c(Br)c(Br)c(Br)c(Br)c2Br)c(Br)c1Br
inactive: viability change, negative = cytotoxic [1] -2.08% [at 19 µM] | activity change, negative = cytotoxicity [2] 5.53% [at 19 µM] | activity, negative = inhibition [3] -4.8% [at 19 µM] | activation [4] -0.206% [at 19 µM] | viability change, negative = cytotoxic [5] 10.1% [at 19 µM] | activity, negative = inhibition [6] 39.4% [at 19 µM] | activation [7] 1.27% [at 19 µM] | activation [8] -5.88% [at 19 µM] | activity change, negative = cytotoxicity [9] 12% [at 15.8 µM] | activation (H2AX phosphorylation) [10] -7.06% [at 31.6 µM]

COc1ccc(/C(=C/C(=O)N2CCOCC2)c2ccc(Cl)cc2)cc1OC
inactive: Potency [1] | Potency [2] | Potency [3] | Potency [4] | Potency [5] | Potency [6] | Potency [7] | Potency [8] | Potency [9] | Potency [10]

CC(C)CCCCCCCOP(=O)(Oc1ccccc1)Oc1ccccc1
inactive: Potency [1] | Potency [2] | Potency [3] | Potency [5] | Potency [7] | Potency [9] | Potency [10]
active: Potency [4] 27.4 µM | Potency [8] 24.5 µM

C[C@@H]1CC[C@@]2(OC1)O[C@H]1[C@@H](O)[C@H]3[C@@H]4CC[C@H]5C[C@@H](O[C@@H]6O[C@H](CO)[C@H](O[C@@H]7O[C@H](CO)[C@@H](O)[C@H](O[C@@H]8OC[C@@H](O)[C@H](O)[C@H]8O)[C@H]7O[C@@H]7O[C@H](CO)[C@@H](O)[C@H](O[C@@H]8O[C@H](CO)[C@@H](O)[C@H](O)[C@H]8O)[C@H]7O)[C@H](O)[C@H]6O)[C@H](O)C[C@]5(C)[C@H]4CC[C@]3(C)[C@H]1[C@@H]2C
active: Potency [1] 23 µM | Potency [2] 25.8 µM | Potency [3] 29 µM | Potency [5] 20.5 µM | Potency [6] 40.9 µM | Potency [9] 11.6 µM
inactive: Potency [4] | Potency [7] | Potency [10]

CCOP(=S)(OCC)SCS(=O)(=O)CC
inactive: Potency [1] | Potency [2] | Potency [3] | Potency [4] | Potency [5] | Potency [7] | Potency [8] | Potency [9]

Cc1cc(N=Nc2ccccc2C)ccc1N
active: Potency [1] 17.2 µM and 1.09 µM | Potency [2] 3.06 µM | Potency [4] 30.6 µM and 48.6 µM | Potency [5] 38.6 µM and 27.3 µM | Potency [7] 4.33 µM and 2.43 µM
inactive: Potency [3] | Potency [6] | Potency [9] | Potency [10]

Nc1ccc(Sc2ccc(N)cc2)cc1
active: Potency [4] 34.4 µM
inactive: Potency [1] | Potency [2] | Potency [3] | Potency [5] | Potency [7] | Potency [8] | Potency [9]

C=CC(=O)OCC(COC(=O)C=C)(COC(=O)C=C)COC(=O)C=C
active: Potency [1] 15.4 µM | Potency [2] 8.63 µM | Potency [3] 8.63 µM | Potency [5] 5.45 µM | Potency [6] 13.7 µM | Potency [8] 8.63 µM | Potency [9] 6.92 µM
inactive: Potency [4] | Potency [7]

Cc1cc(SCc2sc(-c3ccc(C(F)(F)F)c(F)c3)nc2C)ccc1OCC(=O)O
active: Potency [9] 12.3 µM
inactive: Potency [1] | Potency [2] | Potency [3] | Potency [4] | Potency [5] | Potency [6] | Potency [7] | Potency [10]

BrC(Br)Br
inactive: Potency [1] | Potency [2] | Potency [3] | Potency [4] | Potency [5] | Potency [6] | Potency [7] | Potency [8] | Potency [9] | Potency [10]

c1ccc(Nc2ccc3ccccc3c2)cc1
active: Potency [4] 30.5 µM and 48.6 µM | Potency [7] 27.1 µM and 30.6 µM | Potency [8] 48.3 µM
inactive: Potency [1] | Potency [2] | Potency [3] | Potency [5] | Potency [6]

CC(=O)C(Cl)(Cl)Cl
inactive: Potency [4] | Potency [7] | Potency [8] | Potency [9] | Potency [10]
active: Potency [1] 16.6 µM | Potency [2] 20.9 µM | Potency [3] 23.5 µM | Potency [5] 23.5 µM | Potency [6] 8.34 µM

O=C/C(Cl)=C(/Cl)C(=O)O
inactive: Potency [1] | Potency [2] | Potency [3] | Potency [4] | Potency [5] | Potency [6] | Potency [7] | Potency [8]

FC(F)(F)c1cccc(C2=CCN(CCc3ccc4ccccc4c3)CC2)c1
inactive: Potency [1] | Potency [2] | Potency [3] | Potency [4] | Potency [5] | Potency [6] | Potency [7] | Potency [10]
